Consider 30 molecules from ChEMBL document CHEMBL1157539, “Thousands of chemical starting points for antimalarial lead identification” (Nature, 2010).

As a reminder, the Inhibition is the change of the read-out against control, counted positive when it falls. High values mean a strong effect, low ones a weak effect.

Several values for one entry are separate records, joined by “and”; a condition that tells them apart may be missing. Equal entries are not always repeated.

Common to all, as to assay type: functional
Test [1] has as its system Plasmodium falciparum. The test is described as follows: GSK_TCMDC: Inhibition of Plasmodium falciparum 3D7 in whole red blood cells, using parasite LDH activity as an index of growth. Test compounds present at 2uM.
The subject of test [2] is Plasmodium falciparum. The test is described as follows: GSK_TCMDC: Inhibition of Plasmodium falciparum Dd2 in whole red blood cells, using parasite LDH activity as an index of growth. Test compounds present at 2uM.
Test [3] relates to HepG2. Kind of test: GSK_TCMDC: Percent inhibition of human HepG2 cell line. Test compounds present at 10uM.

With `O=C(Cc1c(-c2ccccc2)[nH]c2ccccc12)NC1CCC(CN2CCC(c3c[nH]c4ccccc34)CC2)CC1` (stereo not given), the Inhibition in test [1] was found to be 100%; in test [2], 75%; in test [3], 31%.

With `O=C(/C=C/c1ccc(C(F)(F)F)cc1)NC1CCC(CN2CCC(c3c[nH]c4ccccc34)CC2)CC1` (stereo not given), the Inhibition was 100% and 98% in test [1]; 100% and 97% in test [2]; 73% and 42% in test [3].

As to `CN(Cc1ccccc1)C1CCN(CCc2c[nH]c3ccc(F)cc23)CC1.O=C(O)C(F)(F)F`, the Inhibition in test [1] was 100%; in test [2] it was 91%; in test [3], 28%.

As for `CN1CC=C(c2c[nH]c3ccc(Br)cc23)CC1`, the Inhibition is given as 88% in test [1], 80% in test [2] and 0% in test [3].

For `O=C(CSc1ccc(Cl)cc1)NC1CCC(CN2CCC(c3c[nH]c4ccccc34)CC2)CC1` (stereo not given), the figures for the Inhibition in test [1], in test [2] and in test [3] were 95%, 21% and 41%, respectively.

Regarding `COc1cccc(CCNC(C)Cc2ccc(OCCCCOc3ccccc3)cc2)c1` (stereo not given), the Inhibition in test [1] is recorded as 97%; in test [2], 90%; in test [3] it was 100%.

As for `Oc1ccc(Cl)cc1CN1CCC(CCOC(c2ccccc2)c2ccccc2)CC1`, the Inhibition stood at 98% in test [1], 99% in test [2] and 14% in test [3].

In the case of `O=C(/C=C/c1ccc(Cl)c(Cl)c1)N1CCC(CN2CCC(c3c[nH]c4ccc(O)cc34)CC2)CC1`, the results for the Inhibition in test [1], in test [2] and in test [3] were 100%, 100% and 44%, respectively.

Take `O=C(/C=C/c1ccc(Cl)c(Cl)c1)Nc1cccc(CN2CCC(c3c[nH]c4ccccc34)CC2)c1`: the Inhibition in test [1] is 99%; in test [2], 91%; in test [3], 15%.

As to `Cc1ccc(CC(C)NCC(O)c2cccc(Cl)c2)cc1F.Cl` (stereo not given), the Inhibition in test [1] was 95%; in test [2] it was 88%; in test [3], 1%.

With `COc1ccc(C(=O)C2CC2CN2CC=C(c3c[nH]c4ccc(OC)nc34)CC2)cc1` (stereo not given), the results for the Inhibition in test [1], in test [2] and in test [3] were 98%, 91% and 8%, respectively.

`O=C(/C=C/c1ccc([N+](=O)[O-])cc1)NC1CCC(CN2CCC(c3c[nH]c4ccccc34)CC2)CC1` (stereo not given): the Inhibition in test [1] is 100%; in test [2] it was 61% and 81%; in test [3], 30% and 34%.

With `Cn1nc(-c2ccc(S(=O)(=O)NC3CCC(CN4CCC(c5c[nH]c6ccccc56)CC4)CC3)s2)cc1C(F)(F)F` (stereo not given), the Inhibition in test [1] is 96% and 98%; in test [2], 24% and 29%; in test [3], 35% and 38%.

Consider `Cc1ccc2c(C3=CCN(CCCCC4(C)C(=O)Nc5ccccc54)CC3)c(C)[nH]c2c1` (stereo not given), for which the figures for the Inhibition in test [1], in test [2] and in test [3] were 95%, 91% and 9%, respectively.

Take `CN(c1cc(NC(=O)c2ccccc2)ccn1)C1CCN(Cc2cccc(F)c2)CC1.O=C(O)C(F)(F)F`: the Inhibition in test [1] is given as 92%; in test [2], 94%; in test [3], 0%.

For the molecule `O=C(Cc1cc(=O)oc2cc(O)ccc12)NC1CCC(CN2CCC(c3c[nH]c4ccccc34)CC2)CC1` (stereo not given), the Inhibition was found to be 96% in test [1], 0% in test [2] and 5% in test [3].

Consider `O=C(/C=C/c1ccc(Cl)cc1Cl)NC1CCC(CN2CCC(c3c[nH]c4ccccc34)CC2)CC1` (stereo not given), for which the Inhibition came to 100% in test [1], 79% in test [2] and 37% in test [3].

Take `CCN(CC)CCN1C(=O)C(O)(c2ccccc2Cl)c2c1cc(C(N)=O)cc2C(F)(F)F.Cl` (stereo not given): the values for the Inhibition in test [1], in test [2] and in test [3] were 100%, 86% and 16%, respectively.

Take `Cc1cc2cc(CNCCc3ccccc3Br)ccc2nc1N.Cl`: the figures for the Inhibition in test [1], in test [2] and in test [3] were 98%, 91% and 31%, respectively.

Regarding `CC[C@H]1CN2CC[C@H]1C[C@H]2[C@@H](O)c1cc(OCCCN(C)C)nc2ccc(OC)cc12`, the Inhibition in test [1] was found to be 99%; in test [2], 8%; in test [3], 0%.

As for `CC[C@H]1CN2CC[C@H]1C[C@@H]2[C@@H](O)c1cc(Cl)nc2ccc(OC)cc12`, the results for the Inhibition in test [1], in test [2] and in test [3] were 98%, 82% and 0%, respectively.

As for `CNC(=O)c1ccc2[nH]cc(C3CCN(CC4CCC(NC(=O)/C=C/c5ccccc5Cl)CC4)CC3)c2c1` (stereo not given), the Inhibition is 100% in test [1], 19% in test [2] and 12% in test [3].

Take `CCCCCCCc1cc(O)c2c(c1)OC(C)(C)c1ccncc1-2.Cl`: the Inhibition in test [1] came out at 95%; in test [2] it was 52%; in test [3], 0%.

On to `CCOC(=O)c1c(C)n(C2CCCCCC2)c2cc(Br)c(O)cc12`, for which the results for the Inhibition in test [1], in test [2] and in test [3] were 87%, 45% and 0%, respectively.

For `CN1CC=C(c2csc3ccc(NC(=O)Nc4ccc(-c5ccncc5)c(Cl)c4)cc23)CC1`, the Inhibition in test [1] is recorded as 100%; in test [2], 100%; in test [3], 10%.

On to `CN1CC=C(c2c[nH]c3ccc(OC(=O)c4ccccc4)cc23)C1`, for which the Inhibition is reported as 96% in test [1], 97% in test [2] and 12% in test [3].

Consider `Cl.Fc1ccc2[nH]cc(CCN3CCC(CNCc4ccccc4)CC3)c2c1`, for which the Inhibition is recorded as 100% in test [1], 94% in test [2] and 67% in test [3].

As for `CC(C)N(C)C(=O)n1cnc(S(=O)(=O)C2CC3CCC2C3)n1.Cl` (stereo not given), the values for the Inhibition in test [1], in test [2] and in test [3] were 97%, 96% and 26%, respectively.

For the molecule `CCCC(=O)c1c(O)c2ccccc2oc1=O`, the Inhibition came to 93% in test [1], 1% in test [2] and 11% in test [3].

Take `CC(C)CNCc1cccc(-c2cccc(CN(C(=O)NC3CCCCC3)C3CCN(Cc4ccccc4)CC3)c2)c1.O=C(O)C(F)(F)F`: the Inhibition in test [1] is 97%; in test [2], 87%; in test [3], 32%.
